Experimental data reported in PubChem BioAssay (NCI).
The panel holds about 83,000 compounds, 20% with a hit somewhere; the sample as a whole holds those more often.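 In brief: 96-well plates, 48 h treatment, single concentration, percent growth endpoint.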 A number with no mark means an inactive call. Calls of active or inactive are those of the source. How the source made its calls: active means growth percent below 10; inactive means the rest.

Tests used:
Assay in all cases: NCI-60 one-dose screen, 48 h (100 = growth as untreated, 0 = no growth, -100 = all killed)
HCT-15 colon = details: 10 µM unless noted
HT29 colon = details: 10 µM unless noted
SNB-75 CNS = details: 10 µM unless noted
U251 CNS = details: 10 µM unless noted
PC-3 prostate = details: 10 µM unless noted
SK-MEL-5 melanoma = details: 10 µM unless noted
UACC-62 melanoma = details: 10 µM unless noted
LOX IMVI melanoma = details: 10 µM
SK-MEL-28 melanoma = details: 10 µM unless noted
SK-MEL-2 melanoma = details: 10 µM unless noted
EKVX NSCLC = details: 10 µM unless noted
UO-31 renal = details: 10 µM unless noted
TK-10 renal = details: 10 µM unless noted
ACHN renal = details: 10 µM unless noted
CAKI-1 renal = details: 10 µM unless noted
A498 renal = details: 10 µM unless noted
CCRF-CEM leukemia = details: 10 µM unless noted
MOLT-4 leukemia = details: 10 µM unless noted
SN12C renal = details: 10 µM unless noted

Compound	growth (HCT-15 colon)	growth (HT29 colon)	growth (SNB-75 CNS)	growth (U251 CNS)	growth (PC-3 prostate)	growth (SK-MEL-5 melanoma)	growth (UACC-62 melanoma)	growth (LOX IMVI melanoma)	growth (SK-MEL-28 melanoma)	growth (SK-MEL-2 melanoma)	growth (EKVX NSCLC)	growth (UO-31 renal)	growth (TK-10 renal)	growth (ACHN renal)	growth (CAKI-1 renal)	growth (A498 renal)	growth (CCRF-CEM leukemia)	growth (MOLT-4 leukemia)	growth (SN12C renal)
COc1ccc(-c2ccnc(SCc3cc4cc(Cl)ccc4[nH]c3=O)n2)cc1	80.8%	84.7%	-7.9% (active)	0.922% (active)	29.6%	37.4%	42.5%	80.9%	64.3%	99%	57.1%	79.1%	19.5%	55%	26.2%	41.6%	79.1%	93.6%	
CCCCCCCCOc1cccc(S(=O)(=O)Nc2ccc(C)cc2C(=O)O)c1	92.4%	110%	94.9%	91.5%	88.2%	89.1%	85.4%	101%	106%		92.8%	85.9%	102%	98.1%	85.8%	107%	72.5%	90.5%	
COc1c(F)ccc(C(=O)Nc2ccc3nc(NC(=O)C4CCCN(S(=O)(=O)C5CC5)C4)sc3c2)c1F (stereo not drawn)	34%	44.1%	56.3%	47.6%	39.1%	-43.8% (active)	44.7%	24.5%		54.9%	31.5%	43.1%	74.5%	47%	46.6%	76%	18%	3.08% (active)	65%
CCCCSc1nc(NCCc2c[nH]c3ccccc23)c(C#N)c(-c2ccc(F)cc2)n1	28.8%	25.4%	74.2%	45.6%	28.5%	37.6%	61.4%	36.1%	81.4%	72%	40.9%	56.3%	107%	71.9%	48.2%	103%	36.5%	36.5%	
CC(C)Sc1nc(NCCc2c[nH]c3ccccc23)c(C#N)c(-c2ccc(F)cc2)n1	5.84% (active)	-6.22% (active)	73%	20.7%	15%	24.1%	58.8%	-17.3% (active)	71.1%	70.3%	32.7%	44.8%	96.3%	51.7%	42.7%	42.4%	11.7%	12%	
Cc1cc2nc3c4ccccc4n(CCNCCN(C)C)c3nc2cc1C	8.66% (active)	-40.1% (active)	43.4%	36.5%	18.2%	-88.9% (active)	-87.8% (active)		-68.4% (active)	25.4%	73.2%	-16.5% (active)	54.5%	11%	14.1%	75.4%	21.7%	4.83% (active)	25.3%
CCCCSc1nc(NCCc2c[nH]c3ccccc23)c(C#N)c(-c2ccccc2)n1	16.8%	1.16% (active)	70.7%	8.25% (active)	13.2%	17.2%	72%	-34% (active)	81.1%	74%	32.9%	45.5%	74.3%	43.2%	35.2%	61.8%	8.29% (active)	13.8%	
Cc1cc(=O)oc2cc(OCCCOc3ccc(/C=C/C(=O)Nc4ccccc4N)cc3)ccc12	38%	37.4%	36.2%	32.2%	32%	-91.2% (active)	21%	-76.5% (active)	32%	48.7%	31.2%	-22.9% (active)	49.8%	34.6%	29.6%	11.2%	9.74% (active)	12.5%	
